Only a selection was taken, and hits are over-represented in it overall.
IL-1B inflam inh – inhibitors of inflammasome signaling (IL-1 beta secretion); THP-1 LPS/ATP IL-1B secretion, AlphaLISA, 16 h; hits give low values; activity change, % at 57.5 µM; 360,000 compounds, 4.7% hits; in the data active = activity change below about -50%; inconclusive = mostly about -30% to -49%
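Secreted IL-1B measured by AlphaLISA bead assay after 16 h compound exposure of THP-1 cells; compounds (final up to 57.5 uM) added 1 h before LPS (250 ng/mL) and ATP (1.25 mM) stimulation; lower signal means less secretion.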
TDP1 cell noCPT – qHTS for Inhibitors of human tyrosyl-DNA phosphodiesterase 1 (TDP1): qHTS in cells in absence of CPT; DT40 Tdp1-/- hTDP1 cells, no CPT, ATP luminescence, 48 h; 420,000 compounds, 15% hits; Potency, µM (top dose mostly 46.2 µM), inactives show top-dose activity change, negative = growth inhibition, usual class: inhibitors; AID 686978, 2013; note: potency is the fitted concentration of half-maximal effect; nearly all actives have a fitted effect of over 55% in size
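Luminescent ATP content (CellTiter-Glo) served as the growth readout. Knockout chicken DT40 cells expressing human TDP1 were exposed to compounds without camptothecin for a minimum 48 hr at 37 °C.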
ALOX12 inh – inhibitors of human 12S-lipoxygenase ALOX12. Potency, µM (doses to about 108 µM), for inactives: at the highest dose activity change, negative = inhibition, hits mostly inhibitors. purified 12hLO, xylenol orange hydroperoxide absorbance. 580,000 compounds, 1.1% hits. P18054; note: potency is the fitted concentration of half-maximal effect
Target sequence (P18054 whole entry, looked up): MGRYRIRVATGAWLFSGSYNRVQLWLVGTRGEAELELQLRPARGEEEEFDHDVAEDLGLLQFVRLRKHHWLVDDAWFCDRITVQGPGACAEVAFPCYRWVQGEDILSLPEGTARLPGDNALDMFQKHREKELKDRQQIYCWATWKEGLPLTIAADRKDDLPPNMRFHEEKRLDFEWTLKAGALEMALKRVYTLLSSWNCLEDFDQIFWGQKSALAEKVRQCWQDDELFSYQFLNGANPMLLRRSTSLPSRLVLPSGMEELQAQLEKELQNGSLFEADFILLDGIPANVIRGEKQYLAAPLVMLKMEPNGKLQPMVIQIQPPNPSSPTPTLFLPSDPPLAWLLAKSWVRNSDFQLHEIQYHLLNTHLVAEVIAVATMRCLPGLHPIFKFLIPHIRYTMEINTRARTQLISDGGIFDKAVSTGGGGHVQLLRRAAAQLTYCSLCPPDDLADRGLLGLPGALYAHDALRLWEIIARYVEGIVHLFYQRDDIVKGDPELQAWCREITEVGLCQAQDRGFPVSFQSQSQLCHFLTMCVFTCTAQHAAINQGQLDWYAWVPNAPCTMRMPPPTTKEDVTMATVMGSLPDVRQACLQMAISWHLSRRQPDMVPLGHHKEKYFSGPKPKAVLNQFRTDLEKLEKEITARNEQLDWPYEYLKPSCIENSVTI
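Purified human 12hLO at 150 nM in 25 mM Hepes, 0.01% Triton X-100, pH 7.0, preincubated 15 min at room temperature with compound. Reaction started with 40 uM arachidonic acid, 30 min at room temperature. Hydroperoxide measured by Fe-xylenol orange, 573/405 nm absorbance ratio.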
TDP1 cell CPT – DT40-hTDP1 cell growth loss with CPT | 420,000 compounds, 12% hits | Potency, µM (top dose mostly 46.2 µM), for the others: at the top dose activity change, negative = growth inhibition, actives largely listed as inhibitors | chicken DT40 Tdp1-/-;hTDP1 cells + 20 nM CPT, ATP luminescence, 48 h | AID 686979; note: potency is the fitted concentration of half-maximal effect; nearly all actives have a fitted effect of over 55% in size
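Chicken DT40 Tdp1-/- cells stably complemented with human TDP1 were seeded at 400 cells/well in medium containing 20 nM camptothecin, exposed to pin-transferred compounds, and grown at 37 °C for at least 48 hr. Viability was read as ATP luminescence.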
HT1080 IDH1KD tx – toxicity to HT-1080 IDH1 knockdown cells (counter line) | HT-1080 IDH1 knockdown viability, ATP luminescence, 48 h | Potency, µM (highest dose often 46.1 µM), without a hit: top-dose activity, negative = toxicity, hits mostly cytotoxic | 360,000 compounds, 2% hits;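 note: potency is the fitted concentration of half-maximal effect; 0% = DMSO wells and -100% = cell-free medium wells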
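In this qHTS, HT-1080 cells depleted of IDH1 are exposed for 48 h at 37 °C to compound titrations. Toxicity is scored from CellTiter-Glo luminescence, with DMSO as full viability and medium alone as none.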
HT1080NT lethal – kills 2HG-producing HT-1080-NT fibrosarcoma cells; HT-1080-NT fibrosarcoma viability, CellTiter-Glo ATP luminescence, 48 h; Potency, µM (top dose mostly 46.1 µM), for inactives: at the top dose activity, negative = less viability, actives largely listed as cytotoxic; 360,000 compounds, 1.6% hits; AID 686970;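 note: NT is the 2HG producing partner of a matched IDH1 knockdown line; potency is the fitted concentration of half-maximal effect; 0% = DMSO-treated cells and -100% = media-only wells without cells; nearly all actives have a fitted effect of over 55% in size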
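Viability by CellTiter-Glo luminescence after 48 h compound exposure at 37C of HT-1080-NT cells (750/well, RPMI, 5% FBS). % activity scaled between DMSO wells and medium-only wells, then curve-fitted and categorized by curve class.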
An asterisk follows results filed as active; ? = inconclusive; / = not tested or not shown; [ ] = another dose, or the depositor's remark. Unless noted, calls come from the whole dose curve; as a rule, active = well fitted curve in the direction sought with a large enough effect; inconclusive = small, poorly fitted or top-dose-only effect, or another doubt; inactive = no such curve, though single readings can be large; an effect the other way counts as inactive or inconclusive. Unless noted, % is set by controls: 0 for no effect and ±100 for the full control effect.

SMILES	IL-1B inflam inh	TDP1 cell noCPT	ALOX12 inh	TDP1 cell CPT	HT1080 IDH1KD tx	HT1080NT lethal
O=C(NCc1ccccc1)c1ccc(CS(=O)(=O)Cc2ccccc2F)o1	25.3	?	-6.5%	-38.2%	12.4%	16.0%
CCCCCCCCCCOC(=O)Cn1c(COc2ccccc2C)[n+](C)c2ccccc21	-96.6*	1.03µM*	/	1.64µM*	11.6µM*	23.1µM*
COc1ccc(Cc2nn3c(-c4cc(OC)c(OC)c(OC)c4)nnc3s2)cc1	-11.9	?	0.0%	?	5.5%	-5.2%
c1ccc(CCn2c(SCc3ccccc3)nnc2-c2ccncc2)cc1	13.4	-12.3%	38.0%	-10.9%	-2.0%	-5.2%
O=C(Cc1ccc(S(=O)(=O)N2CCOCC2)s1)Nc1cc(Cl)ccc1Cl	-56.6*	-15.3%	0.0%	3.7%	-13.3%	-6.6%
C=C1C=C(C(F)F)n2ncc(C(=O)NCc3ccc(Cl)cc3Cl)c2N1	/	15.8µM*	/	8.91µM*	/	/
O=C(Nc1nc(-c2cccs2)cs1)c1cccc(S(=O)(=O)N2CCCCC2)c1	0.0	25.9µM*	?	?	-21.1%	-3.1%
COc1cccc(C(=O)N2CCC3(CC2)OCC(C(=O)NC(C)C)N3C(=O)c2ccccc2C)c1 (configuration not stated)	/	/	11.3%	/	/	/
O=C(N[C@H]1C[C@@H](CO)N(Cc2ccsc2)C1)c1cccnc1	/	/	8.3%	/	/	/
CN1CCN(c2ncnc3c2ncn3[C@H]2CN(Cc3ccccc3)C[C@@H](CO)O2)CC1	-8.2	-23.3%	25.5%	?	13.9%	2.6%
CC(C)(C)C(=O)NNC(=O)c1cc(C(C)(C)C)nn1Cc1ccccc1	16.6	-23.4%	80.0%	-14.2%	-16.0%	-5.9%
O=S1(=O)CCC(N2CCN(Cc3cccc(S(=O)(=O)N4CCOCC4)c3)CC2)C1 (configuration not stated)	/	/	0.2%	/	/	/
COC(=O)c1cc(S(=O)(=O)n2nc(C)c(Br)c2C)c(Cl)cc1Cl	-85.1*	14.6µM*	0.7%	25.9µM*	?	?
Cc1cc(C(=O)N2CCCCCCNC(=O)[C@@H]3CCCC[C@@H]32)nn1C	/	/	19.6%	/	/	/
COc1ccccc1-c1ccc2c(c1)C(C)(Cc1ccc(Cl)c(Cl)c1)C(=O)N2 (configuration not stated)	-13.3	?	-24.7%	20.6µM*	23.1µM*	?
COc1ccc(C)cc1NC(=O)c1cc(S(=O)(=O)N2CCC(C)CC2)ccc1F	/	20.6µM*	-22.7%	16.4µM*	/	/
O=C1c2ccccc2C(=O)c2c1oc(C(F)(F)F)c2C(=O)c1ccccc1	-84.4*	16.4µM*	?	11.6µM*	23.1µM*	?
CC(=O)NC1=NN(C(C)=O)C(C)(c2ccccn2)S1 (configuration not stated)	4.5	?	0.6%	23.5%	10.8%	10.8%
N#Cc1ccc(CSc2nnc(-c3ccncc3)n2CCc2ccccc2)cc1	15.9	?	0.0%	-27.4%	?	23.1µM*
O=C(Oc1ccccc1)N1CCC2(CCCN(c3ncccn3)C2)CC1	/	18.4µM*	0.2%[57.4 µM]	-24.5%	/	/
OC(c1ccccn1)(c1ccccn1)c1ccccn1	13.8	?	20.1%	?	?	?
CC(C)CC(=O)Nc1ccc([N+](=O)[O-])cc1Cl	-10.5	3.5%	-16.7%	2.7%	-1.6%	-1.4%
N#C/C(=N\Nc1ccc(Cl)cc1)C(=N)N1CCCCCC1	4.3	-2.9%	10.2%	-0.3%	7.1%	7.9%
Cc1ccc2cc(C3C(C#N)=C(N)Oc4c3ccc3cccnc43)c(=O)[nH]c2c1 (configuration not stated)	88.8	?	25.1µM*	?	?	11.2µM*
Oc1ccccc1C1C=C(c2ccc3c(c2)OCO3)NC(c2cccc(Cl)c2)N1 (configuration not stated)	/	12.6µM*	/	?	/	/
SMILES	IL-1B inflam inh	TDP1 cell noCPT	ALOX12 inh	TDP1 cell CPT	HT1080 IDH1KD tx	HT1080NT lethal
Cl/C(=C/c1ccc(Cl)cc1)c1ncc(-c2ccc(Cl)cc2)o1	/	/	35.5µM*	/	/	/
CC(=O)Nc1ccc(NC(=O)CSc2nc(C)nc3sc(C)c(C)c23)cc1	-25.9	?	0.3%	1.1%	14.7%	-7.9%
CCn1cc(C(=O)N2CCC3(CCCN(C)C3=O)C2)cn1 (configuration not stated)	/	/	6.7%	/	/	/
COCCNc1nc(C)nc2c1CCN(Cc1ccccc1C#N)CC2	/	/	-0.8%	/	/	/
O=c1oc2ccccc2cc1-c1nc(-c2cccs2)no1	/	-24.3%	-14.8%	-27.2%	/	/
O=C(CNC(=O)c1ccco1)N/N=C/c1cc(Br)ccc1O	123.8	5.8µM*	?	2.91µM*	25.9µM*	?
COc1cc(C(=O)Nc2ccccn2)cc(OC)c1OC	-19.2	-7.7%	0.0%	-1.3%	7.9%	21.1%
CCOc1ccc2nc(N(CCN(CC)CC)C(=O)/C=C/c3cccs3)sc2c1	-96.7*	?	-18.1%	?	-20.2%	-27.6%
O=C(NNC(=O)c1ccccc1-c1ccccc1C(=O)O)c1ccccc1	-3.3	10.7%	-13.4%	2.2%	1.8%	3.8%
Cc1sc2ncnc(N3CCC(C(=O)Nc4nc(-c5cccs5)cs4)CC3)c2c1C	28.5	8.2µM*	-5.5%	10.3µM*	1.6%	-0.4%
CCN1CCC(CC(=O)N2CCC(C3CCN(C(=O)NC)CC3)C2)CC1 (configuration not stated)	/	/	33.0%	/	/	/
CCN(CC)c1ccc(NC(=O)c2sc3nc4c(cc3c2N)CN(C)CC4)cc1	/	16.4µM*	?	?	/	/
COc1ccc(-c2nn(-c3ccccc3)cc2/C=C/C(=O)O)cc1[N+](=O)[O-]	9.7	23.1µM*	6.2%	?	18.4µM*	-12.9%
COc1ccc(-c2cc(C(=O)N3CCCC3)c3ccccc3n2)cc1OC	-28.3	-12.5%	?	-24.1%	2.2%	1.4%
CC(Sc1nnc2ccccn12)C(=O)c1ccc(F)c(F)c1 (configuration not stated)	/	/	-55.9%	/	/	/
COc1ccc(CC(=O)NNC(=S)NC(=O)c2cc(OC)c(OC)c(OC)c2)cc1	21.0	7.31µM*	?	9.2µM*	?	?
Cc1ccc(S(=O)(=O)N2CCC(c3nnc(-c4cccc(C)c4)o3)CC2)cc1	/	3.66µM*	?	3.66µM*	/	/
Cc1c(Cl)cccc1-n1ncc(C(=O)Nc2ccc3c(c2)OCCO3)c1C1CCN(C(=O)OC(C)(C)C)CC1	/	?	-17.4%	?	/	/
CCOC(=O)C(=O)c1csc(NC(=O)COc2ccc(N(C)S(=O)(=O)c3ccc(F)cc3)cc2)n1	7.7	-3.1%	0.0%	-9.1%	0.0%	-1.5%
CC(Oc1cc2oc(=O)c3c(c2cc1Cl)CCCC3)C(=O)NCCN1CCOCC1 (configuration not stated)	11.7	13µM*	-15.0%	?	-13.5%	-2.8%

Screening results deposited in PubChem BioAssay by National Center for Advancing Translational Sciences (NCATS).
